According to PubChem BioAssay (EPA / NIEHS):
Inconclusive results are not listed. The source holds several records for some structures; these can differ, active in one and inactive in another. Activity calls are given as the source filed them. The calls were made as follows, unless noted: active = hit-call score of the fitted dose curve at least 0.9, where 1 is the maximum; inactive = score below 0.9.

Experiments:
[1] = read-out: Interleukin-8 (IL8), CXCL8 (gene 3576); experiment: BSK_3C_IL8: BioMAP Diversity Plus: 3C Assay for Interleukin-8 (IL8) Biomarker Activity (AID 2283020); conditions: primary human endothelial cells (HUVEC); actives raise or lower the signal
Outline: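 Endothelial primary cells of human umbilical vein origin are dosed with chemical; after 24 h the IL-8 biomarker is measured by ELISA, and concentration–response is fitted in both directions versus DMSO.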

[2] = read-out: Monokine induced gamma interferon (MIG), CXCL9 (gene 4283); experiment: BSK_3C_MIG: BioMAP Diversity Plus: 3C Assay for Monokine induced gamma interferon (MIG) Biomarker Activity (AID 2283021); conditions: primary human endothelial cells (HUVEC); actives raise or lower the signal;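 as to AC50: MIG protein level measured by immunoassay in the treated endothelial cultures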
Outline: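 Endothelial primary cells (human umbilical vein) are dosed with test chemical in the 3C system. MIG levels are measured by ELISA at 24 h and fitted in both directions relative to DMSO.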

[3] = molecular target: human Vitamin D Receptor (VDR), VDR (gene 7421) (UniProt P11473); experiment: ATG_VDR_TRANS: Attagene TRANS-FACTORIAL HepG2 Assay for human Vitamin D Receptor (VDR) (AID 2283022; active = hit-call score of the fitted dose curve at least 0.9, where 1 is the maximum)
human Vitamin D Receptor (VDR), VDR (gene 7421), sequence (P11473 whole entry, looked up, the tested form may be a part): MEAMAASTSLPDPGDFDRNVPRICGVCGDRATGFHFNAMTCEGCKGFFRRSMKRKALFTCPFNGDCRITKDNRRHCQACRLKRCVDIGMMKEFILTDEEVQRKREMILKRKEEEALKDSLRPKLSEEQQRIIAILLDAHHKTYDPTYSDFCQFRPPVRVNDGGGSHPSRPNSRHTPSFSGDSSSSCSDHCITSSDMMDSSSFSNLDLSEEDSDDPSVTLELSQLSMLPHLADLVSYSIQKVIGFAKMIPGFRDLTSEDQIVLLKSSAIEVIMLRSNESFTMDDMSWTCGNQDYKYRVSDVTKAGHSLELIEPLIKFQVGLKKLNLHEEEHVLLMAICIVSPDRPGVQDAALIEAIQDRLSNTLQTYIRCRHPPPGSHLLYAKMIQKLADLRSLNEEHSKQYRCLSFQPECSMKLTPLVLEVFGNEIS
Outline: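 HepG2 cells were transiently transfected with multiple GAL4-UAS reporter units, so signal reflects exogenous chimeric receptor-Gal4 activity. After 24 h compound exposure, reporter mRNA was measured by RT-PCR, fluorescent labelling and capillary electrophoresis, fitted for gain of signal versus DMSO.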

[4] = BSK_3C_SRB: Viability Assessment in the BioMAP Diversity Plus: 3C Assay (AID 2283023); conditions: primary human endothelial cells (HUVEC);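 also: fitted both ways against DMSO so a hit may be signal rise or drop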
Outline: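 Primary human umbilical vein endothelial cells in the 3C system were read 24 h after compound dosing. Total protein was stained with 0.1% sulforhodamine B after 10% TCA fixation and read at 560 nm, with bidirectional fitting against DMSO as baseline.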

[5] = read-out: Matrix Metallopeptidase 1 (MMP1), MMP1 (gene 4312); experiment: BSK_BE3C_MMP1: BioMAP Diversity Plus: BE3C Assay for Matrix Metallopeptidase 1 (MMP1) Biomarker Activity (AID 2283024); conditions: primary human bronchial epithelial cells; actives raise or lower the signal
Outline: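 MMP1 signal, measured by ELISA after a 24 h chemical exposure of human primary bronchial epithelial cells, is analysed with bidirectional fitting using DMSO as negative control.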

[6] = read-out: Pselectin, SELP (gene 6403); experiment: BSK_4H_Pselectin: BioMAP Diversity Plus: 4H Assay for Pselectin Biomarker Activity (AID 2283026); conditions: primary human endothelial cells (HUVEC); actives raise or lower the signal
Outline: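 Endothelial primary cells (human umbilical vein) are dosed, incubated 24 h, and assayed for surface P-selectin by ELISA; responses in either direction are fitted relative to the DMSO negative control.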

[7] = BSK_4H_SRB: Viability Assessment in the BioMAP Diversity Plus: 4H Assay (AID 2283027); conditions: primary human endothelial cells (HUVEC);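 also: cells exposed to compound for 24 h before staining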;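 as to AC50: curves fitted both ways versus DMSO so AC50 may be loss or gain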
Outline: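 Cytotoxicity readout: sulforhodamine B (0.1%) staining of total protein after 10% TCA fixation, measured at 560 nm in human umbilical vein endothelium at 24 h. DMSO set the baseline; fitting was bidirectional.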

[8] = BSK_BE3C_SRB: Viability Assessment in the BioMAP Diversity Plus: BE3C Assay (AID 2283028); conditions: primary human bronchial epithelial cells;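 as to AC50: fitted both ways so AC50 may mark signal gain or loss versus DMSO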
Outline: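 Human primary bronchial epithelial cells were exposed to test chemicals for 24 h. Total protein in parallel cultures was then measured by staining with 0.1% sulforhodamine B after 10% TCA fixation, with absorbance read at 560 nm. Activity was fitted bidirectionally against DMSO.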

[9] = read-out: Thrombomodulin, THBD (gene 7056); experiment: BSK_3C_Thrombomodulin: BioMAP Diversity Plus: 3C Assay for Thrombomodulin Biomarker Activity (AID 2283029); conditions: primary human endothelial cells (HUVEC); actives raise or lower the signal
Outline: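 Endothelial cells from umbilical vein are dosed with test chemical and incubated 24 h. Thrombomodulin is then quantified by ELISA, with DMSO serving as negative control and activity baseline.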

[10] = read-out: Urokinase-type plasminogen activator receptor (uPAR), PLAUR (gene 5329); experiment: BSK_4H_uPAR: BioMAP Diversity Plus: 4H Assay for Urokinase-type plasminogen activator receptor (uPAR) Biomarker Activity (AID 2283030); conditions: primary human endothelial cells (HUVEC); actives raise or lower the signal
Outline: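 Primary human umbilical vein endothelial cells were exposed to chemical for 24 h before cell-surface uPAR was quantified by ELISA. Activity was fitted bidirectionally against the DMSO negative control baseline.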

[11] = read-out: Vascular endothelial growth factor receptor 2 (Homo sapiens) (UniProt P35968); experiment: BSK_4H_VEGFRII: BioMAP Diversity Plus: 4H Assay for Vascular endothelial growth factor receptor 2 (VEGFR2) Biomarker Activity (AID 2283031); conditions: primary human endothelial cells (HUVEC); actives raise or lower the signal;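 as to AC50: cell-surface VEGFR2 protein level quantified by ELISA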
Outline: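 Primary human umbilical vein endothelial cells in the BioMAP 4H system were dosed with test chemical, and 24 h later VEGFRII was measured by ELISA. Activity was fitted bidirectionally against DMSO as negative control and baseline.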

[12] = read-out: Human Leukocyte Antigen - DR isotype (HLADR), HLA-DRA (gene 3122); experiment: BSK_BE3C_HLADR: BioMAP Diversity Plus: BE3C Assay for Human Leukocyte Antigen - DR isotype (HLADR) Biomarker Activity (AID 2283032); conditions: primary human bronchial epithelial cells; actives raise or lower the signal
Outline: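 Chemicals are dosed onto BE3C bronchial epithelial cultures of human origin and left 24 h. HLA-DR is then measured by ELISA, and the endpoint is fitted in both directions using DMSO as the activity baseline.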

[13] = read-out: Vascular cell adhesion molecule 1 (VCAM1), VCAM1 (gene 7412); experiment: BSK_4H_VCAM1: BioMAP Diversity Plus: 4H Assay for Vascular cell adhesion molecule 1 (VCAM1) Biomarker Activity (AID 2283033); conditions: primary human endothelial cells (HUVEC); actives raise or lower the signal
Outline: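 Chemicals are added to primary human umbilical vein endothelial cells. After 24 h, VCAM-1 levels are measured by ELISA. Values come from bidirectional fitting referenced to DMSO.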

[14] = read-out: Interferon-gamma inducible Protein 10 (IP10), CXCL10 (gene 3627); experiment: BSK_BE3C_IP10: BioMAP Diversity Plus: BE3C Assay for Interferon-gamma inducible Protein 10 (IP10) Biomarker Activity (AID 2283034); conditions: primary human bronchial epithelial cells; actives raise or lower the signal
Outline: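 IP-10 quantified by ELISA serves as the endpoint. Cells: primary human bronchial epithelium, read 24 h after compound addition. Activity is derived by bidirectional fitting with DMSO as negative control.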

[15] = read-out: Monokine induced gamma interferon (MIG), CXCL9 (gene 4283); experiment: BSK_BE3C_MIG: BioMAP Diversity Plus: BE3C Assay for Monokine induced gamma interferon (MIG) Biomarker Activity (AID 2283035); conditions: primary human bronchial epithelial cells; actives raise or lower the signal
Outline: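 hu bronchial epithelial 1° cells, 24 h cpd; MIG by ELISA; bidirectional fit, DMSO = baseline.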

[16] = read-out: Plasminogen activator inhibitor-1 (PAI1), SERPINE1 (gene 5054); experiment: BSK_BE3C_PAI1: BioMAP Diversity Plus: BE3C Assay for Plasminogen activator inhibitor-1 (PAI1) Biomarker Activity (AID 2283037); conditions: primary human bronchial epithelial cells; actives raise or lower the signal
Outline: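 Values derive from bidirectional fitting against DMSO baseline of PAI-1 levels, measured by ELISA in human bronchial epithelial cells 24 h after compound addition.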

[17] = read-out: urokinase plasminogen activator (uPA), PLAU (gene 5328); experiment: BSK_BE3C_uPA: BioMAP Diversity Plus: BE3C Assay for urokinase plasminogen activator (uPA) Biomarker Activity (AID 2283038); conditions: primary human bronchial epithelial cells; actives raise or lower the signal
Outline: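 Human primary bronchial epithelial cells were exposed to chemical for 24 h, then uPA levels were measured by ELISA. Responses were fitted bidirectionally against DMSO as negative control and baseline. Parallel SRB staining of total protein gauged overt cytotoxicity.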

[18] = read-out: Urokinase-type plasminogen activator receptor (uPAR), PLAUR (gene 5329); experiment: BSK_BE3C_uPAR: BioMAP Diversity Plus: BE3C Assay for Urokinase-type plasminogen activator receptor (uPAR) Biomarker Activity (AID 2283039); conditions: primary human bronchial epithelial cells; actives raise or lower the signal
Outline: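 Steps: dose human primary bronchial epithelial cells, incubate 24 h, measure uPAR by ELISA, then fit gain- or loss-of-signal response bidirectionally relative to DMSO.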

[19] = BSK_3C_Vis: BioMAP Diversity Plus: 3C Assay for Morphology Visualization (AID 2283025); conditions: primary human endothelial cells (HUVEC);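 also: fitted both ways so gain or loss versus DMSO counts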
Outline: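 Morphology read by light microscopy serves as a background control for the multiplexed 3C assay in human umbilical vein endothelial cells, taken 24 h after dosing, with DMSO as the negative control and bidirectional curve fitting.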

[20] = read-out: Transforming growth factor beta 1 (TGFb1), TGFB1 (gene 7040); experiment: BSK_BE3C_TGFb1: BioMAP Diversity Plus: BE3C Assay for Transforming growth factor beta 1 (TGFb1) Biomarker Activity (AID 2283036); conditions: primary human bronchial epithelial cells; actives raise or lower the signal
Outline: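 Bronchial epithelial primary cells are treated with test chemical, then TGF-b1 is quantified by ELISA after 24 hours. Values derive from bidirectional fitting against DMSO, with cytotoxicity checked by SRB staining in parallel cultures.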

Measured: AC50

O=C(O)C(F)(OC(F)(F)C(F)(F)C(F)(F)F)C(F)(F)F (stereo unspecified)
active: [1] 5.95 µM | [5] 10.7 µM | [16] 0.22 µM
inactive: [1] | [2] | [3] | [4] | [5] | [6] | [7] | [8] | [9] | [10] | [11] | [12] | [13] | [14] | [15] | [16] | [17] | [18]

ClC(Cl)=C(c1ccc(Cl)cc1)c1ccccc1Cl
active: [1] 11.8 µM | [2] 29.2 µM | [4] 7.99 µM | [19] 14.4 µM | [6] 10.6 µM | [7] 12.6 µM | [8] 10.5 µM | [10] 11.7 µM | [11] 5.35 µM | [12] 20 µM | [13] 11.8 µM | [14] 10.7 µM | [16] 10.3 µM | [17] 20 µM | [18] 8.34 µM
inactive: [3] | [5] | [9] | [20]

CCOC(=O)c1ccccc1C(=O)OCC
inactive: all assays above

CCCCOCCOP(=O)(OCCOCCCC)OCCOCCCC
active: [19] 37.5 µM
not listed: [15]
inactive: all other assays above

FC(F)(F)C(F)(C(F)(F)F)C(F)(F)C(F)(F)CC1CO1 (stereo unspecified)
active: [5] 2.33 µM
inactive: [1] | [2] | [3] | [4] | [5] | [6] | [7] | [8] | [9] | [10] | [11] | [12] | [13] | [14] | [16] | [17] | [18]

ClC1=C(Cl)C2(Cl)C3C(Cl)C(Cl)CC3C1(Cl)C2(Cl)Cl (stereo unspecified)
inactive: [3] | [8] | [9] | [17] | [18]
active: [1] 35.6 µM | [2] 35.6 µM | [4] 29.8 µM | [5] 14.4 µM | [19] 37.3 µM | [6] 24.7 µM | [7] 29.6 µM | [10] 38 µM | [11] 30.3 µM | [12] 15.2 µM | [13] 27.3 µM | [14] 34.9 µM | [15] 30.6 µM | [20] 9.17 µM | [16] 36.1 µM

CCOP(=S)(OCC)SCn1nnc2ccccc2c1=O
not listed: [15]
inactive: all other assays above
